Measurements: the supplement of paper PMC10849652
About 8,800 targets were measured; listed, in parts, are those with a hit and a random draw of the rest. About 0.5% of all pairs of compound and target were hits. Values without a mark were called inactive.

Legend:
Experiment in all cases: log2 fold change, soluble protein after heating vs DMSO (PISA); higher = thermal stabilisation; K562 lysate, 10 uM; active = over 0.2 and 3.5 SD of the protein, either way, in both replicates (recomputed)
[1] = compound: CCn1c(C(=O)N(C2CC2)C2CC2)cc2c3c(ncn3C)c(Nc3cc(C)n(C)n3)nc21
How it was run: (§1)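 Log-two fold change in thermal stability relative to solvent controls is reported from duplicates. For each sample, crude K562 extract from dounce-homogenised pellets in PBS pH 7.4 with 1 mM MgCl2, at 1 mg/mL protein, was treated with 10 μM compound for 30 min. Aliquots heated for 3 min across 48°C-58°C were pooled, brought to 0.5% NP-40 at 4°C and cleared at 21,000xg for 90 min. The supernatant was quantified by TMTpro 16plex LC-MS/MS with channel sums equalised.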

Tubastatin A = compound: CN1CCc2c(c3ccccc3n2Cc2ccc(C(=O)NO)cc2)C1 [Tubastatin A]
How it was run: as §1

vemurafenib = compound: CCCS(=O)(=O)Nc1ccc(F)c(C(=O)c2c[nH]c3ncc(-c4ccc(Cl)cc4)cc23)c1F [vemurafenib]
How it was run: as §1

[2] = compound: CCCS(=O)(=O)Nc1ccc(F)c(C(=O)c2c[nH]c3ncc(Cl)cc23)c1F
How it was run: as §1

barasertib = compound: CCN(CCCOc1ccc2c(Nc3cc(CC(=O)Nc4cccc(F)c4)[nH]n3)ncnc2c1)CCOP(=O)(O)O [barasertib]
How it was run: as §1

[3] = compound: CC[C@@H]1C(=O)N(C)c2cnc(Nc3ccc(C(=O)NC4CCN(C)CC4)cc3OC)nc2N1C1CCCC1
How it was run: as §1

volasertib = compound: CC[C@@H]1C(=O)N(C)c2cnc(Nc3ccc(C(=O)N[C@H]4CC[C@H](N5CCN(CC6CC6)CC5)CC4)cc3OC)nc2N1C(C)C [volasertib]
How it was run: as §1

[4] = compound: CCn1cc(-c2ccnc3[nH]c(-c4cccc(CN(C)C)c4)cc23)c(-c2ccc(NC(=O)N(C)C)cc2)n1
How it was run: as §1

[5] = compound: CN1CCC(CNc2ccc3ncc(-c4cccc(OC(F)(F)F)c4)n3n2)CC1
How it was run: as §1

saracatinib = compound: CN1CCN(CCOc2cc(OC3CCOCC3)c3c(Nc4c(Cl)ccc5c4OCO5)ncnc3c2)CC1 [saracatinib]
How it was run: as §1

alvocidib = compound: CN1CC[C@H](c2c(O)cc(O)c3c(=O)cc(-c4ccccc4Cl)oc23)[C@H](O)C1 [alvocidib]
How it was run: as §1

[6] = compound: CNC(=O)C1=CC=CC=C1NC2=NC(=NC=C2Cl)NC3=C(C=C(C=C3)N4CCOCC4)OC
How it was run: as §1

defactinib = compound: CNC(=O)c1ccc(Nc2ncc(C(F)(F)F)c(NCc3nccnc3N(C)S(C)(=O)=O)n2)cc1 [defactinib]
How it was run: as §1

[7] = compound: CNc1nc(-c2ccc3c(N)n[nH]c3c2)cc(N2C[C@@H](C(=O)NC3CCCCC3)CC[C@H]2C)n1
How it was run: as §1

encorafenib = compound: COC(=O)N[C@@H](C)CNc1nccc(-c2cn(C(C)C)nc2-c2cc(Cl)cc(NS(C)(=O)=O)c2F)n1 [encorafenib]
How it was run: as §1

[8] = compound: COC(=O)[C@H](CCSC)NC(=O)C1=C(C=C(C=C1)NC[C@H](CS)N)C2=CC=CC=C2
How it was run: as §1

alisertib = compound: COc1cc(Nc2ncc3c(n2)-c2ccc(Cl)cc2C(c2c(F)cccc2OC)=NC3)ccc1C(=O)O [alisertib]
How it was run: as §1

[9] = compound: COc1cc2nc(-c3cc(F)ccc3O)nc(N[C@@H]3CNC[C@H]3C(C)(C)O)c2cc1OC
How it was run: as §1

gefitinib = compound: COc1cc2ncnc(Nc3ccc(F)c(Cl)c3)c2cc1OCCCN1CCOCC1 [gefitinib]
How it was run: as §1

sotrastaurin = compound: CN1CCN(c2nc(C3=C(c4c[nH]c5ccccc45)C(=O)NC3=O)c3ccccc3n2)CC1 [sotrastaurin]
How it was run: as §1

Chain of UniProt Q5TEU4 (Q5TEU4 whole entry, looked up): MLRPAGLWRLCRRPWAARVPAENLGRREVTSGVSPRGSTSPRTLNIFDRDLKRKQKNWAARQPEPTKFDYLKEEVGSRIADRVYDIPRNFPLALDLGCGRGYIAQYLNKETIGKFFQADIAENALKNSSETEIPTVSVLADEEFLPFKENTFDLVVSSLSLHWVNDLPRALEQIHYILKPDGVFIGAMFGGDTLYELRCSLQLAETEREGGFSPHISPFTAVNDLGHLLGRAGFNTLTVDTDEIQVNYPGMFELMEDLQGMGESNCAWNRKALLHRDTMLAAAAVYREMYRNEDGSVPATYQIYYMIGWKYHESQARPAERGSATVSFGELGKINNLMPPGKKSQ
Chain of UniProt P53370 (P53370 whole entry, looked up): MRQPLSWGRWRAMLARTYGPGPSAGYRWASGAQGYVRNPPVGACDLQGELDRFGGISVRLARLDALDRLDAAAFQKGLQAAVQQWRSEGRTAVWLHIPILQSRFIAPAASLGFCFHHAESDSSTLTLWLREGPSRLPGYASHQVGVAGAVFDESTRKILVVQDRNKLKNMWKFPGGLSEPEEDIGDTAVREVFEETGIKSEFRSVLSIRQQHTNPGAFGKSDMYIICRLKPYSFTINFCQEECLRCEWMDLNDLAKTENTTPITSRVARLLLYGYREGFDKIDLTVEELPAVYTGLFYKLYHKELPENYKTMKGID
Chain of UniProt B2RTY4 (B2RTY4 whole entry, looked up): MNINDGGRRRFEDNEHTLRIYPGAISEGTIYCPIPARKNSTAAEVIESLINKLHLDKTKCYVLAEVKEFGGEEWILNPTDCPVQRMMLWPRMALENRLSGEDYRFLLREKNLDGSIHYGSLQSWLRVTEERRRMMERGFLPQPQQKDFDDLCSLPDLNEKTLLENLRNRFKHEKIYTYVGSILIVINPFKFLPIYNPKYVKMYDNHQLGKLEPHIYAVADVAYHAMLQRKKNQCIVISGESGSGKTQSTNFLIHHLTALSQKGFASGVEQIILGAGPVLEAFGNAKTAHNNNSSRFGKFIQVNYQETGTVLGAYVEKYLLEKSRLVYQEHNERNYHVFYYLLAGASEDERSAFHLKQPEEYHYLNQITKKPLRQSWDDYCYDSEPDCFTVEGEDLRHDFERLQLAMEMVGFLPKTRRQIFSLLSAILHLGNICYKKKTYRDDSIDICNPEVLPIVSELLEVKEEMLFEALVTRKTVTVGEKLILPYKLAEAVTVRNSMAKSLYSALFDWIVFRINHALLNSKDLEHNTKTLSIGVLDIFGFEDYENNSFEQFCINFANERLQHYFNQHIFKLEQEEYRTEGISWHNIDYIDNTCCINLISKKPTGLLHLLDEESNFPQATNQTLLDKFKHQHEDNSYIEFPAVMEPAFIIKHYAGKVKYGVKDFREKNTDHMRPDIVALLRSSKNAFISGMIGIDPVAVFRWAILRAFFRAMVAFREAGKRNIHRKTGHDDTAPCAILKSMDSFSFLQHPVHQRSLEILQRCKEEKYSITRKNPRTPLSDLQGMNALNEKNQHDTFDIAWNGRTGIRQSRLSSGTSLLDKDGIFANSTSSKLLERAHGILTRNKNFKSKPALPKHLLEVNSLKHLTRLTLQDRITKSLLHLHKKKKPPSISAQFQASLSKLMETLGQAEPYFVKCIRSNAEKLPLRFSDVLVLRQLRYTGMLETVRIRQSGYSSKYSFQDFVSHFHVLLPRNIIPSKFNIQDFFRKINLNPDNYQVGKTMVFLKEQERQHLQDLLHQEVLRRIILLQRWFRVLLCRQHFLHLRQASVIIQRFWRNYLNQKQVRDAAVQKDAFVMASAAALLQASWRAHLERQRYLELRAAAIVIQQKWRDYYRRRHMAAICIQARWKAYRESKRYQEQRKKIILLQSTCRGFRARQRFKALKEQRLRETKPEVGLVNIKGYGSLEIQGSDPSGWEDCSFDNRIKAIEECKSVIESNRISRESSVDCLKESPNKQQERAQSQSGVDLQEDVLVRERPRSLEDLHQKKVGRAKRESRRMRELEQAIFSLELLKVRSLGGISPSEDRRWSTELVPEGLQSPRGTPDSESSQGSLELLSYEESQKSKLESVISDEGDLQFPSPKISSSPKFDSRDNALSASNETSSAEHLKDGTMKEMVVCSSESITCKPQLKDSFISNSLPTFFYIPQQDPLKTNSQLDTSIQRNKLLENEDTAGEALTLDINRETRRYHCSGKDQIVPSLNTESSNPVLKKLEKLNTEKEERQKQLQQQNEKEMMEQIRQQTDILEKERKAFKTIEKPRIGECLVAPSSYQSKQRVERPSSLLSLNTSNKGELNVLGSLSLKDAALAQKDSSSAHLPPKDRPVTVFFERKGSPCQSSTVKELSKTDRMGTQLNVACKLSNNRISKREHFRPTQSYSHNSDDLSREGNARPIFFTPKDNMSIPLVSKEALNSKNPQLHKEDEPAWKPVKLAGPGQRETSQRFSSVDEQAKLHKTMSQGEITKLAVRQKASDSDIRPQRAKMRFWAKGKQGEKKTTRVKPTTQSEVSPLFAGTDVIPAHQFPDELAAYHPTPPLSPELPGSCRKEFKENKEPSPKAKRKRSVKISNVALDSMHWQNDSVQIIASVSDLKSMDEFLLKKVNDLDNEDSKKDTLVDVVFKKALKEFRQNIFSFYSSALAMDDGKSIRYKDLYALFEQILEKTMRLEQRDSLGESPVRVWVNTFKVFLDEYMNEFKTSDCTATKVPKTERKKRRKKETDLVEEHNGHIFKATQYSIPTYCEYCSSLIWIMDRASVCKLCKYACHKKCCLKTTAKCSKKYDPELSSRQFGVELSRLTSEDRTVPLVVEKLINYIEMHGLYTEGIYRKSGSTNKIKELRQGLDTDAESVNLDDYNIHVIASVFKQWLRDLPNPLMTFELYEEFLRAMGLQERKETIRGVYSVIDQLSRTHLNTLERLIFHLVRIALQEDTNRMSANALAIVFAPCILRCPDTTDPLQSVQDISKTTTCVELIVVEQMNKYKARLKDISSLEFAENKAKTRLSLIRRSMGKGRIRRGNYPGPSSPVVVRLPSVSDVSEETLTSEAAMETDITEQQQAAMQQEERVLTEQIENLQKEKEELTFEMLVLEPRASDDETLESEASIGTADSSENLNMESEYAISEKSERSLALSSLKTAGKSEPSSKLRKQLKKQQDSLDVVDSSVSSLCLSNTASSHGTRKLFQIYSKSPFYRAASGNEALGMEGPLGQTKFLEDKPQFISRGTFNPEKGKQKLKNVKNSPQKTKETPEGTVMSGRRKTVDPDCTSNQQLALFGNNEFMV
Chain of UniProt P49116 (P49116 whole entry, looked up): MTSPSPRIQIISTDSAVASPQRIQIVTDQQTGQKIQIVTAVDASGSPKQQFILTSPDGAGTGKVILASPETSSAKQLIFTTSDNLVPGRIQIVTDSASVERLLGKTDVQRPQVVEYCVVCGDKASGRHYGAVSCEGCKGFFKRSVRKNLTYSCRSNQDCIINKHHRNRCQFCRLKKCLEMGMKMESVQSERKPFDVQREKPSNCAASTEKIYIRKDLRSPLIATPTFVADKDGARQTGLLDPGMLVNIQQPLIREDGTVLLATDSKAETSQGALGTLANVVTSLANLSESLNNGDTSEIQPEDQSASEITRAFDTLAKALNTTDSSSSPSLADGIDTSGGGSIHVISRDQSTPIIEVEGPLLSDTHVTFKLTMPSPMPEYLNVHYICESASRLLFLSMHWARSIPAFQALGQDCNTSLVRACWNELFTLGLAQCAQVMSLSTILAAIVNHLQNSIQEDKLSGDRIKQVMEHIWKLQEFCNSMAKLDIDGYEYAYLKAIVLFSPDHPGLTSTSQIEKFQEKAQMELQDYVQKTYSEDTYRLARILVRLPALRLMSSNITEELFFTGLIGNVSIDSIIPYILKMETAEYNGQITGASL
Chain of UniProt P47900 (P47900 whole entry, looked up): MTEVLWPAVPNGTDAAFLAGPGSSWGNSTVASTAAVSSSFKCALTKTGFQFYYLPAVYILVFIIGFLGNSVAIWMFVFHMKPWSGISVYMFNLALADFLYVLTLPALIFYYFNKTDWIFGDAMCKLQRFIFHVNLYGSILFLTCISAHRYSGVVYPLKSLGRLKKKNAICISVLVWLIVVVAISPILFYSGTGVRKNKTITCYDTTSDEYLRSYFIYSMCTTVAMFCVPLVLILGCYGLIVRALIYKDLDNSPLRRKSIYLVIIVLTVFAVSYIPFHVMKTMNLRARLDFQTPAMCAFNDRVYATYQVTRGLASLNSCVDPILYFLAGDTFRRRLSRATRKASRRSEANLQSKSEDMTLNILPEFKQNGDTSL
Chain of UniProt P03928 (P03928 whole entry, looked up): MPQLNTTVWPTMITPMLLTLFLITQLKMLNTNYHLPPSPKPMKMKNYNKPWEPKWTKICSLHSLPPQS
Chain of UniProt Q9UBD5 (Q9UBD5 whole entry, looked up): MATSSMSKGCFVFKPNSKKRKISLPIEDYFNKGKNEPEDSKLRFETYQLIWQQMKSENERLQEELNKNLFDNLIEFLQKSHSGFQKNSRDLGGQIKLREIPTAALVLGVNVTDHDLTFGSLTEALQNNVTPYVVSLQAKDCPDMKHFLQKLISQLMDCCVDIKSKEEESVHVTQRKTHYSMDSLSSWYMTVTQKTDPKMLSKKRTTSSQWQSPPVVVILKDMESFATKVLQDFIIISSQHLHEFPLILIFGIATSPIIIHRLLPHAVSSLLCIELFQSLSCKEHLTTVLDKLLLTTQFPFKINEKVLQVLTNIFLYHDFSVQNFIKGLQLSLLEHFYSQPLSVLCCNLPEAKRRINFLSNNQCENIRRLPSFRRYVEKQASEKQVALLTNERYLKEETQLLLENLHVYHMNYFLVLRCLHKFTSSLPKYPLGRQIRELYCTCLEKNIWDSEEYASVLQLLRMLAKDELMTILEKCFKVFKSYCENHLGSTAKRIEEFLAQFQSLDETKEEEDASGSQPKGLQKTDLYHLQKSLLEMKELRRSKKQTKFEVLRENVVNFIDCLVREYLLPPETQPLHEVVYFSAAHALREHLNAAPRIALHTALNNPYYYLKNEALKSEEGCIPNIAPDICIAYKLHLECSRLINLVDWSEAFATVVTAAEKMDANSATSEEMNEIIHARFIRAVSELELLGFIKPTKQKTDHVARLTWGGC

| Target | log2 fold change [1] | log2 fold change (Tubastatin A) | log2 fold change (vemurafenib) | log2 fold change [2] | log2 fold change (barasertib) | log2 fold change [3] | log2 fold change (volasertib) | log2 fold change [4] | log2 fold change [5] | log2 fold change (saracatinib) | log2 fold change (alvocidib) | log2 fold change [6] | log2 fold change (defactinib) | log2 fold change [7] | log2 fold change (encorafenib) | log2 fold change [8] | log2 fold change (alisertib) | log2 fold change [9] | log2 fold change (gefitinib) | log2 fold change (sotrastaurin) |
| --- | --- | --- | --- | --- | --- | --- | --- | --- | --- | --- | --- | --- | --- | --- | --- | --- | --- | --- | --- | --- |
| NUB1 (UniProt H7C5N1) | 0.312 | 0.209 | – | – | – | – | – | – | – | – | – | – | – | – | – | – | – | – | – | – |
| NSA2 (UniProt O95478) | -0.043 | -0.181 | -0.035 | 0.101 | -0.093 | 0.067 | 0.034 | -0.441 | -0.221 | -0.084 | -0.291 | -0.017 | 0.058 | 0.066 | -0.184 | -0.086 | -0.14 | -0.012 | 0.056 | – |
| NUMB isoform 2 (UniProt P49757) | -0.146 | -0.112 | – | – | – | – | – | – | – | -0.04 | – | – | – | 0.158 | – | – | 0.092 | – | -0.277 | – |
| MYO10 (UniProt Q9HD67) | -0.185 | 0.211 | 0.483 | – | 0.171 | – | – | 1.26 (active) | -0.381 | – | 0.048 | -0.012 | -0.106 | – | – | – | 0.021 | – | 0.087 | -0.287 |
| NTMT1 (UniProt S4R338) | – | – | – | 0.043 | – | – | -0.002 | – | – | – | – | – | – | – | – | – | – | 0.045 | – | – |
| NRIP1 (UniProt P48552) | -0.124 | 0.001 | – | 0.024 | 0.076 | – | -0.055 | -0.651 (active) | 0.17 | -0.071 | -0.145 | -0.096 | – | 0.291 | – | – | -0.21 | 0.04 | -0.011 | -0.074 |
| NUDT6 (UniProt P53370) | -0.085 | 0.042 | 0.022 | – | – | 0.091 | – | – | – | 0.05 | – | 0.154 | -0.002 | -0.024 | -0.021 | -0.015 | – | – | – | -0.033 |
| MYO9A isoform 4 (UniProt B2RTY4) | -0.019 | -0.077 | 0.248 (active) | 0.023 | 0.053 | – | -0.028 | -0.021 | 0.002 | -0.068 | 0.034 | -0.013 | -0.026 | 0.015 | – | – | -0.035 | 0.04 | 0.009 | 0.093 |
| NR2C2 isoform 2 (UniProt P49116) | 0.003 | -0.045 | -0.087 | 0.049 | 0.017 | -0.091 | -0.001 | 0.075 | -0.074 | -0.058 | 0.075 | -0.03 | 0.058 | 0.1 | -0.002 | -0.022 | – | -0.002 | – | 0.002 |
| NDUFAF5 (UniProt Q5TEU4) | -0.103 | 0.12 | -0.015 | 0.007 | -0.032 | 0.127 | 0.04 | -0.052 | 0.035 | 0.179 | -0.004 | -0.068 | -0.047 | 0.175 | 0.18 | -0.065 | – | -0.033 | – | 0 |
| NFAT5 isoform 4 (UniProt O94916) | – | – | – | – | -0.039 | – | – | – | – | – | – | – | – | – | – | – | – | – | – | 0 |
| P2RY1 (UniProt P47900) | 0.022 | 0.06 | – | -0.08 | 0.034 | 0.006 | -0.111 | 0.057 | 0.093 | 0.015 | -0.025 | -0.077 | – | -0.013 | 0.054 | 0.057 | – | -0.068 | – | – |
| ORC3 (UniProt Q9UBD5) | – | – | – | -0.16 | – | – | 0.003 | 0.185 | -0.06 | – | 0.16 | – | – | – | – | – | -0.035 | 0 | 0.105 | – |
| PAPOLG (UniProt Q9BWT3) | -0.02 | 0.16 | -0.176 | – | – | -0.04 | – | -0.013 | -0.049 | -0.235 | -0.008 | 0.003 | -0.025 | 0.085 | 0.063 | 0.098 | -0.035 | – | 0.062 | 0.031 |
| NPLOC4 (UniProt I3L3I1) | – | – | – | – | 0.125 | 0.104 | – | – | – | 0.152 | – | – | – | 0.799 | 0.014 | -0.143 | – | – | – | -0.108 |
| MYBL2 (UniProt P10244) | 0.069 | -0.15 | -0.07 | – | – | 0.013 | – | 0.217 | -0.296 | 0.057 | 0 | 0.045 | 0.113 | -0.016 | 0.088 | -0.023 | – | – | – | 0.043 |
| NUDT5 (UniProt C9JYY9) | – | – | – | – | – | 0.036 | – | – | – | – | – | 0.026 | – | – | 0.066 | -0.029 | -0.092 | – | -0.075 | – |
| NOCT (UniProt Q9UK39) | 0.004 | 0.012 | – | -0.04 | – | 0 | 0.02 | – | – | -0.103 | – | 0.159 | – | 0.042 | 0.046 | -0.01 | 0.009 | -0.144 | -0.088 | -0.073 |
| MT-ATP8 (UniProt P03928) | 0.128 | 0.072 | 0.033 | -0.036 | 0.057 | 0.063 | 0.015 | 0.711 (active) | -0.144 | – | 0.044 | 0.08 | 0.017 | – | -0.071 | -0.139 | -0.017 | -0.078 | -0.081 | -0.084 |
| NSUN7 (UniProt Q8NE18) | -0.049 | 0.176 | -0.098 | -0.046 | -0.084 | -0.016 | 0.077 | -0.039 | -0.032 | – | -0.191 | -0.001 | -0.035 | – | 0.21 | -0.026 | – | -0.006 | – | 0.017 |
